# Screens as filed in PubChem.
# ELG1 repair inh: qHTS screen for small molecules that inhibit ELG1-dependent DNA repair in human embryonic kidney (HEK293T) cells expressing luciferase-tagged ELG1; HEK293T ELG1-luciferase reporter, luminescence, 16 h; DNA damage induced by 5-fluorouridine; AID 504467, 2011; Potency, µM (doses to about 46.1 µM), hits mostly inhibitors; 330,000 compounds, 2.3% hits; also: nearly all actives have a fitted effect of over 55% in size
#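 Quantitative HTS, concentration-response format. 2,000 cells/well co-treated with 5-fluorouridine and compound, 16 hr in 5% CO2 at 37 °C; ONE-Glo luminescence read after 30 min.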
# IL-2 act: qHTS of IL-2 Activators | IL-2 activation reporter assay, cell-based qHTS; stimulated with anti-CD3/CD4/CD28 beads; in transgenic mouse T cells | activation, % (series mostly up to about 46 µM) | 360,000 compounds, 0.065% hits; in the data active = activation above about 50%; inconclusive = mostly about 30% to 49%
#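 Unstimulated transgenic mouse T cells, 750 per well, received compound and, after 60 minutes, anti-CD3/anti-CD4 bead plus anti-CD28 stimulation. EGFP and DsRed were quantified after 18 hours.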
# BRCA1 expr up: qHTS Assay to Identify Small Molecule Activators of BRCA1 Expression; MCF7-BRCA1-FFLuc reporter, luminescence, 48 h; response scale: scaled: vehicle 0%, 10 µM genistein 100%; Potency, µM (titrated, usually from 46.1 µM), hits mostly activators; 380,000 compounds, 1.1% hits; also: nearly all actives have a fitted effect of over 80% in size
#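 MCF7-BRCA1-FFLuc cells, 2000/well in phenol-red-free MEM, attached 2 h then treated 48 h at 37 C. Luciferase luminescence read 15 min after reagent; normalized to genistein maximum activation (10microM) and DMSO, concentration-response fitted.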
# Nrf2 ARE act: qHTS of Nrf2 Activators; 410,000 compounds, 0.31% hits; Potency, µM (highest dose often 46.1 µM), most hits filed as activators; AREc32 ARE-luciferase reporter (MCF7-derived line), luminescence, 24 h; AID 624171, 2012; also: nearly all actives have a fitted effect of over 65% in size
#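 AREc32 cells carrying an ARE-driven firefly luciferase reporter were seeded at 1000 cells/well in OPTI-MEM with 5% FBS, then exposed to compound for 24 hr at 37 deg C. Luminescence was read with Steady-Glo after 30 min at RT.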
# Hits are given with their value; i = inactive; ? = inconclusive; nt = no result given; ! = a repeat was not active; [ ] = remark or other dose. This is a sample that favours compounds with a hit; in the whole collection about 3.1% have one here. Unless noted, calls follow the shape of the dose curve; as a rule, active = well fitted curve in the direction sought with a large enough effect; inconclusive = small, poorly fitted or top-dose-only effect, or another doubt; inactive = no such curve, though single readings can be large; an effect the other way counts as inactive or inconclusive.
SMILES,ELG1 repair inh,IL-2 act,BRCA1 expr up,Nrf2 ARE act
COCCCN(C(=O)c1ccco1)c1nc(-c2ccc(OC)cc2)cs1,?,i,i,i
CC(=O)COc1nc2c(c(-c3ccco3)c1C#N)CCc1ccccc1-2,8.2µM,i,i,i
CCC(=O)C1CCCN(C(=O)CCc2nnc(-c3ccc4c(c3)OCO4)o2)C1 (configuration not stated),?,i,i,i
O=S(=O)(c1ccc(NC(=S)N/N=C/c2ccc(O)c(O)c2)cc1)N1CCOCC1,i,i,i,i
c1ccc(CN2CCN(c3ncnc4c3[nH]c3ccccc34)CC2)cc1,15µM,i,i,i
CC(C)COc1ccc(-c2nnn(CC(=O)N3CCCC3)n2)cc1,?,i,10µM,i
COc1cc(-c2coc3c(C(=O)NCc4ccc(C(F)(F)F)cc4)cccc23)ccc1O,nt,i,i,i
COc1ccc(CCNC(=O)c2ccc(Cl)cc2)cc1,i,i,i,i
Cc1ccc(NC(=O)c2ccccc2NS(=O)(=O)c2ccc(Cl)s2)cc1S(=O)(=O)N1CCOCC1,23.1µM,i,i,i
CCCCN(C)c1c(C)nc2ccc(C(=O)Nc3ccc(OC)c(OC)c3)cn12,nt,i,i,i[9.22 µM]
O=C(COC(=O)c1c(F)cccc1Cl)NC1CCCCC1,?,i,11µM,i
COc1ccc2nc(NC(=O)c3c(C)noc3C)sc2c1,?,i,2.82µM,i
CN(C(=O)c1ccco1)c1nc(-c2ccc(F)cc2)cs1,?,i,4.47µM,i
O=C(Cc1cccc([N+](=O)[O-])c1)Nc1cccc(C(=O)N2CCCCC2)c1,16.4µM,i,i,i
COc1ccc(C(C(=O)NCc2ccccc2)N(C(=O)c2snc(C(N)=O)c2N)c2ccccc2OC)cc1 (configuration not stated),18µM,i,i,i
O=S(=O)(c1ccc(Cl)c(NC(=S)N/N=C/c2c(F)cccc2F)c1)N1CCOCC1,?,i,i,i
C=CCn1c(N)c(C(=O)NCCC2=CCCCC2)sc1=S,?,i,13µM,i
Fc1ccc(Nc2nc(N3CCOCC3)nc(N3CCOCC3)n2)cc1,?,i,i,i
c1cc(CSc2nnc(-c3ccc4c(c3)OCO4)o2)ccn1,?,i,3.2µM,i
COc1ccc(NC(=O)c2c(NC(=O)C(F)(F)F)sc3c2CCCCC3)cc1,nt,nt,nt,i
CCN(CC)/[N+]([O-])=N/OCOC(=O)C(C)c1ccc2cc(OC(C)=O)ccc2c1 (configuration not stated),nt,nt,i,nt
CC(=O)Nc1nnc(COc2ccc(Cl)cc2)s1,?,i,4.47µM,i
COc1ccc2c(c1)c1c(c(=O)n(-c3ccccc3C)c(=O)n1CC(=O)NCc1ccc(C)cc1)n2C,nt,nt,i,i
O=[N+]([O-])c1ccccc1OCc1nc(-c2cccs2)no1,?,i,2.8µM,?
CCOC(=O)N1CCC(NC(=O)c2cc3c(-c4ccccc4F)nn(C)c3s2)CC1,13µM,i,i,i
SMILES,ELG1 repair inh,IL-2 act,BRCA1 expr up,Nrf2 ARE act
CCOc1ccc(NS(=O)(=O)c2c(C)nc3sc(C)c(C)n3c2=O)cc1,nt,nt,nt,i
Cn1c(=O)c(C(=O)COC(=O)c2cc(-c3ccco3)nc3ccccc23)c(N)n(CC2CC2)c1=O,6.5µM,nt,nt,nt
CCCCCCCCn1c(=O)c(C(=O)OCC)c(O)c2ccccc21,i,i,i,i
O=C(NCc1ccc2c(c1)OCO2)Nc1ccc(Cl)cc1,?,i,11.2µM,i
CC(C)COC(=O)C(C#N)c1nc2ccccc2nc1N1CCN(Cc2ccccc2)CC1 (configuration not stated),i,i,i,i
Cc1nn(-c2ccccc2)c(=O)c2ccccc12,?,i,i,i
CN1CCN(Cc2nc3ccccc3c(=O)n2Cc2nc(-c3ccc4ccccc4c3)cs2)CC1,13µM,i,i,?
C[C@H](CO)N1C[C@H](C)[C@@H](CN(C)Cc2ccc(-c3ccccc3)cc2)Oc2c(NC(=O)Nc3ccc4c(c3)OCO4)cccc2C1=O,23µM,i,i,i
Cc1c(O)c2c(c(C(=O)/C=C/c3ccccc3)c1O)OC(C)(C)C=C2,nt,nt,i,nt
O=c1c2cc(-c3ccccc3)sc2ncn1-n1cccc1,?,i,2µM,i
COc1ccccc1CNC(=O)c1ccc(OC(C)C)cc1,?,i,i,i
Cc1cc(C(=O)NCc2cccs2)cs1,?,i,10µM,i
COc1ccc(CC(=O)OCC(=O)c2ccc[nH]2)cc1,?,i,i,i
CC1=Nc2cc(C(=O)NCCc3ccc(Cl)cc3)ccc2Sc2ccc(C)cc21,nt,nt,nt,i
Cc1nc2cc(F)ccc2n1C1CCN(C(=O)c2ccc(F)cc2F)CC1,9.2µM,i,i,i
O=C(Oc1cccc(/C=N/Nc2nc(Nc3ccccc3)nc(N3CCOCC3)n2)c1)c1ccco1,9.2µM,i,i,i
CCC(Sc1nncn2c1cc1oc(C)cc12)C(=O)Nc1ccc(F)cc1 (configuration not stated),nt,nt,nt,i
O=C(Nc1nc2c(Cl)cccc2s1)c1ccc([N+](=O)[O-])o1,?,i,i,5µM
O=C(COc1ccc2c(c1)OCO2)Nc1ccccc1C(F)(F)F,?,i,10µM,i
COc1cc(C(=O)NCc2ccncc2)cc(OC)c1OC,?,i,i,i
COc1ccccc1NC(=O)C1=C(C)Nc2nc(SCc3ccc(Cl)cc3)nn2C1c1ccccc1Cl (configuration not stated),nt,nt,nt,i
COc1ccc(S(=O)(=O)/N=C2\C=C(Nc3ccc(O)cc3)C(=O)c3ccccc32)cc1,5.8µM,i,i,i
COc1ccccc1OCC(=O)Nc1oc(-c2ccccc2)c(-c2ccccc2)c1C#N,i,i,i,i
COc1cc(OC)c(Nc2cc(C)nc3ncnn23)cc1Cl,nt,nt,nt,i
Cc1ccc(Cc2c(C)c(C#N)c3[nH]c4ccccc4n3c2=O)cc1,18.3µM,i,i,i
CCSc1nc2c(cnn2-c2ccccc2)c(=O)n1N,?,i,5µM,i
Cc1cccc(-n2c(=O)c3c(c4cc(C)ccc4n3C)n(Cc3ccccc3F)c2=O)c1,nt,nt,i,i
CN(Cc1ccc(F)cc1)C(=O)CCc1nnc(-c2ccccc2)o1,?,i,14.1µM,i
